# Source: the supplement of paper PMC6555819
# Columns and labels:
# Test in all cases: PBM binding z-score (relative to random genomic background probes); higher = stronger binding; sequences stand for … in GC…GCGATTGACAGCGTAGAATGAAGG
# [1] = tested on: PPARg:RXRa DBDmut IVT, anti-RXR (DBD mutation: RXRa K156A/R161A, NR concentration 270 nM, RXRa partner concentration 90 nM)
# How it was run: (§1)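 Scanned fluorescence from custom Agilent 4×180K protein-binding microarrays was regression-normalized. Binding z-scores use random background probes as reference. Ligand-free nuclear receptor dimers were incubated on the arrays for 1 h and detected with antibodies against each partner (one per run).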
# [2] = tested on: PPARg:RXRa IVT, anti-PPARg (NR concentration 270 nM, RXRa partner concentration 90 nM)
# How it was run: as §1
# [3] = tested on: PPARg DBDmut:RXRa IVT, anti-PPARg (DBD mutation: PPARg1 K132A/R137A, NR concentration 270 nM, RXRa partner concentration 90 nM)
# How it was run: as §1
# [4] = tested on: PPARg DBDmut IVT, anti-PPARg (DBD mutation: PPARg1 K132A/R137A, NR concentration 270 nM)
# How it was run: as §1
# [5] = tested on: PPARg homodimer (NR concentration 180 nM)
# How it was run: as §1
# [6] = tested on: PXR:RXRa (NR concentration 270 nM, RXRa partner concentration 90 nM)
# How it was run: as §1
# [7] = tested on: PXR homodimer (NR concentration 270 nM)
# How it was run: as §1
# [8] = tested on: RARa:RXR (NR concentration 270 nM, RXRa partner concentration 90 nM)
# How it was run: as §1
# [9] = tested on: RARa homodimer (NR concentration 270 nM)
# How it was run: as §1
# [10] = tested on: RARb:RXRa (NR concentration 270 nM, RXRa partner concentration 90 nM)
# How it was run: as §1
# [11] = tested on: RARb homodimer (NR concentration 270 nM)
# How it was run: as §1
# [12] = tested on: RARg:RXRa (NR concentration 270 nM, RXRa partner concentration 90 nM)
# How it was run: as §1
# [13] = tested on: RARg homodimer (NR concentration 270 nM)
# How it was run: as §1
# [14] = tested on: RXRa DBDmut IVT, anti-RXR (DBD mutation: RXRa K156A/R161A, NR concentration 90 nM)
# How it was run: as §1
# [15] = tested on: RXRa homodimer (NR concentration 180 nM)
# How it was run: as §1
# [16] = tested on: THRa:RXRa (NR concentration 90 nM, RXRa partner concentration 90 nM)
# How it was run: as §1
# [17] = tested on: THRa homodimer (NR concentration 90 nM)
# How it was run: as §1
# [18] = tested on: VDR homodimer (NR concentration 270 nM)
# How it was run: as §1
Sequence,PBM binding z-score [1],PBM binding z-score [2],PBM binding z-score [3],PBM binding z-score [4],PBM binding z-score [5],PBM binding z-score [6],PBM binding z-score [7],PBM binding z-score [8],PBM binding z-score [9],PBM binding z-score [10],PBM binding z-score [11],PBM binding z-score [12],PBM binding z-score [13],PBM binding z-score [14],PBM binding z-score [15],PBM binding z-score [16],PBM binding z-score [17],PBM binding z-score [18]
CCTTCTGGGCCAAGGTCATTGATCAGTCAAAGCA,3.79,4.03,-0.283,-0.969,1.45,3.33,1.12,3.11,-0.215,3.39,3.27,3.66,3.02,1.31,3.24,3.49,2.34,2.71
AGAATGAGGGCACGCTGAGTTGATAGCAGAGTAG,5.59,4.73,1.66,0.551,0.535,1.48,0.452,1.18,-0.371,2.62,1.3,2.28,2.15,2.2,1.7,2.53,0.735,2.08
ATCTCTAGGTAAAGATATTTCAGTGAATGCAAAT,2.46,1.88,1.53,1.33,0.424,0.367,0.337,0.994,1.26,0.0831,-0.275,0.202,0.289,-0.0383,0.125,0.524,0.252,-0.0481
TCTTGTAGATCCAAGGTTAAGAAAGCCGAAGCCT,1.7,0.596,0.181,0.325,0.227,0.966,0.261,1.18,-0.206,0.88,0.743,0.336,0.0629,0.928,1.13,1.27,0.204,0.0451
AGAATCAGGTTAAGATCAGGGAAACAGAATACAT,2.26,2.1,1.36,1.33,1.01,0.297,1.14,0.552,1.62,1.1,0.909,0.705,0.926,0.172,0.786,1.45,0.772,0.415
TAGAGTAGGTTACCAATGGGGCATTCAGCTTTCT,4.68,4.33,0.638,0.725,1.06,0.312,0.223,0.669,1.18,1.33,1.09,1.76,1.12,0.201,0.73,0.389,-0.222,-0.0971
TTACCAAGGTGAGCTGAGGTCGTAGATCCAACTC,0.925,1.67,-0.714,-0.674,-0.332,4.2,-0.58,2.1,-0.84,1.85,1.66,1.5,1.13,-0.577,1.72,4.78,1.9,0.82
CCGACTGGGGCATCAGGTTACCATAAGCCAGCCC,3.34,3.84,-0.621,-1.56,0.326,-0.505,-0.821,-0.109,-0.776,1.01,0.867,0.461,0.586,-0.734,0.214,0.994,0.484,-0.423
CGTCCAAGGTAAAGGTCAGTGAAAGAGACTCGAA,1.42,3.27,-0.427,-0.748,1.81,3.05,0.298,3.83,1.38,4.61,4.43,4.58,5.49,0.687,4.48,3.2,0.7,0.765
TCTATTCGTTGAAGGGCAACCGACGAGTCCGTTT,2,0.764,0.959,0.28,0.703,0.999,0.546,0.933,0.583,1.56,1.39,0.744,0.769,1.49,0.993,0.507,0.017,1.27
CCTACTGGGCCAAAGGTCATTAATTCCAATGCTC,5.16,6.79,0.543,0.388,4.75,5.26,2.61,5.93,2.26,4.25,4.19,5.3,4.49,1.34,6.16,3.01,0.695,2.77
GCGACTGGGGCATCATCAGGTTACCATAACTTAA,4.15,3.3,-0.137,-0.42,0.121,0.266,-0.0234,1.05,-0.63,0.767,1.15,0.589,0.679,0.291,0.302,2.31,1.31,0.0657
TCTATTAGTTGATTAGGGAAACCGAAACAGCGGA,2.16,0.295,0.834,0.978,1.03,0.624,1.07,0.778,1.68,0.394,0.0312,0.311,0.329,1.18,0.472,0.12,0.159,0.507
TCTAGTTGGTCACGGAGGTCACTCACGACGGGTA,2.58,3.97,0.646,0.986,2.5,3.9,1.36,3.6,1.05,3.47,4.12,4.23,4.31,1.24,3.96,3.23,2.26,2.93
